Measured values published in PubChem BioAssay (NCI).
Compounds without any hit were thinned out: in the full panel of roughly 83,000, 20% have a hit.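 Results are percent growth after 48 hours of single-concentration exposure. 100 means growth as in untreated cells, lower positive values show inhibition; negative values down to -100 show cell death.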 Calls of active or inactive are those of the source. The calls were made as follows: active = growth percent below 10; inactive = the rest.

Legend:
Test in all cases: NCI-60 one-dose screen, 48 h (100 = growth as untreated, 0 = no growth, -100 = all killed)
Details in all cases: 10 µM unless noted
SK-MEL-2 melanoma = test system: SK-MEL-2 melanoma
EKVX NSCLC = test system: EKVX NSCLC
SN12C renal = test system: SN12C renal
UO-31 renal = test system: UO-31 renal
TK-10 renal = test system: TK-10 renal
ACHN renal = test system: ACHN renal
CAKI-1 renal = test system: CAKI-1 renal
A498 renal = test system: A498 renal
CCRF-CEM leukemia = test system: CCRF-CEM leukemia
MOLT-4 leukemia = test system: MOLT-4 leukemia

| Compound | growth (SK-MEL-2 melanoma) | growth (EKVX NSCLC) | growth (SN12C renal) | growth (UO-31 renal) | growth (TK-10 renal) | growth (ACHN renal) | growth (CAKI-1 renal) | growth (A498 renal) | growth (CCRF-CEM leukemia) | growth (MOLT-4 leukemia) |
| --- | --- | --- | --- | --- | --- | --- | --- | --- | --- | --- |
| CCOC(=O)c1c(C)nn(CC(O)c2ccccc2)c1NC(=O)Nc1cccc(F)c1 (stereo not given) | 90.9% (inactive) | 91.2% (inactive) | 84.1% (inactive) | 74.8% (inactive) | 110% (inactive) | 89.7% (inactive) | 83.4% (inactive) | 70.9% (inactive) | 89.3% (inactive) | 88.7% (inactive) |
| N#CC(C#N)N=Nc1ccc(Cl)cc1Cl | 99.9% (inactive) | 99.3% (inactive) | 82.9% (inactive) | 57.8% (inactive) | 90.8% (inactive) | 58.4% (inactive) | 70.8% (inactive) | 84.7% (inactive) | 48.3% (inactive) | 75.5% (inactive) |
| CCCCCCCCCCCCCCCCCCOc1ccccc1CC(=O)OCC[N+]1(C)CCOCC1 | 91.5% (inactive) | 86.7% (inactive) | 31.4% (inactive) | 67.9% (inactive) | 43.5% (inactive) | 89.6% (inactive) | 49.1% (inactive) | 64.1% (inactive) | 30.1% (inactive) | 46.9% (inactive) |
| Cc1cc(C)cc(Nc2ccc([N+](=O)[O-])c(NCCN3CCOCC3)n2)c1 | 43.4% (inactive) | 66% (inactive) | 32.2% (inactive) | 23.1% (inactive) | 65% (inactive) | 30.4% (inactive) | 37.4% (inactive) | -0.289% (active) | 5.33% (active) | 10.3% (inactive) |
| O=C(Nc1ncc(Cc2ccccc2Cl)s1)c1cccs1 | 69.4% (inactive) | 77.7% (inactive) | 82.5% (inactive) | 70.8% (inactive) | 88% (inactive) | 73.2% (inactive) | 41.8% (inactive) | 67.1% (inactive) | 66.2% (inactive) | 61.7% (inactive) |
| O=c1nc(Nc2nc3ccccc3s2)[nH]c(=O)c2ccccc12 | 110% (inactive) | 95.2% (inactive) | 98.6% (inactive) | 89.4% (inactive) | 119% (inactive) | 89.8% (inactive) | 85.2% (inactive) | 77.4% (inactive) | 106% (inactive) | 102% (inactive) |
| Brc1ccc(-c2cnc3nonc3n2)cc1 | 88.9% (inactive) | 72.1% (inactive) | 96.1% (inactive) | 63.6% (inactive) | 96.3% (inactive) | 76.9% (inactive) | 59.7% (inactive) | 96.7% (inactive) | 30% (inactive) | 37.5% (inactive) |
| O=C1NC(=O)c2c1c1c3ccccc3[nH]c1c1oc3ccc(F)cc3c21 | 89.4% (inactive) | 56.4% (inactive) | 74.6% (inactive) | 25% (inactive) | 70.6% (inactive) | 43.2% (inactive) | 41.2% (inactive) | -6.99% (active) | 73.6% (inactive) | 76.2% (inactive) |
| O=C(/C=C/c1ccccc1)Nc1ncc(Cc2ccccc2)s1 | 26.1% (inactive) | 23.2% (inactive) | 32.4% (inactive) | 30.4% (inactive) | 35% (inactive) | 26.5% (inactive) | 27.8% (inactive) | 12.6% (inactive) | 20.3% (inactive) | 22.6% (inactive) |
| S=c1ssnc1-c1cccs1 | 103% (inactive) | 104% (inactive) | 106% (inactive) | 99.9% (inactive) | 99.5% (inactive) | 107% (inactive) | 92.1% (inactive) | 23.4% (inactive) | 97.5% (inactive) | 84.9% (inactive) |
| COc1ccc(NC(=O)c2cccc(C3CCc4c(cc(OC)c(OC)c4OC)O3)c2)cc1 (stereo not given) | 9.28% (active) | 47% (inactive) | 31.4% (inactive) | 28.8% (inactive) | 43.7% (inactive) | 41.1% (inactive) | 44.6% (inactive) | -8.67% (active) | -1.05% (active) | 9.23% (active) |
| Cn1cc(-c2nonc2-c2c[nH]c3ccc(F)cc23)c2cc(Br)ccc21 | 71.5% (inactive) | 37.6% (inactive) | 63.7% (inactive) | 30.4% (inactive) | 57% (inactive) | 38.4% (inactive) | 25.3% (inactive) | 44.8% (inactive) | 40.7% (inactive) | 32.1% (inactive) |
| CCOC(=O)c1ccc2c(c1)c1c(C)c3ccncc3c(C)c1n2C | -38.2% (active) | 10.3% (inactive) | 4.36% (active) | -13.4% (active) | 2.52% (active) | -22.5% (active) | -10.4% (active) | -45.6% (active) | 12.6% (inactive) | 8.03% (active) |
| C=C(C)[C@@H]1CC[C@]2(CO)CC[C@]3(C)[C@H](CC[C@@H]4[C@@]5(C)CCC(NCCc6ccc(O)cc6)C(C)(C)[C@@H]5CC[C@]43C)[C@@H]12 (stereo not given in full) | -85% (active) | -52.1% (active) | -88.9% (active) | -96.9% (active) | -94.5% (active) | -100% (active) | -58.5% (active) | 6.99% (active) | -41.3% (active) | -43.8% (active) |
| COC(c1ccc2ccccc2c1)C(C)C(F)F (stereo not given) | 97.8% (inactive) | 100% (inactive) | 98.2% (inactive) | 90.6% (inactive) | 86.4% (inactive) | 100% (inactive) | 95.9% (inactive) | 99.7% (inactive) | 62.2% (inactive) | 99.3% (inactive) |
| COc1cc2c3c(c1O)-c1ccccc1[C@@H]1OC(=O)N(CC2)[C@H]31 | 97.6% (inactive) | 104% (inactive) | 101% (inactive) | 88.5% (inactive) | 104% (inactive) | 106% (inactive) | 95.4% (inactive) | 92.9% (inactive) | 74.1% (inactive) | 96.8% (inactive) |
| C#CCOc1cccc(-c2ncc3cc(NC(=O)CCl)ccc3n2)c1 | 22.7% (inactive) | -1.1% (active) | -42.5% (active) | 50.9% (inactive) | 78.9% (inactive) | -87.2% (active) | -27.3% (active) | 88.1% (inactive) | -16.8% (active) | 0.493% (active) |
| COc1ccc2c(c1)c(-c1nonc1-c1c[nH]c3ccc(Br)cc13)cn2C | 46.9% (inactive) | 31.6% (inactive) | 59.3% (inactive) | 40.8% (inactive) | 58.2% (inactive) | 43.7% (inactive) | 34.3% (inactive) | 27.4% (inactive) | 33.5% (inactive) | 17.6% (inactive) |
| Cc1ccc(-c2csc(NC(=O)N3CCN(c4cc5c(cc4F)c(=O)c(C(=O)O)cn5C4CC4)CC3)n2)cc1 | -26.3% (active) | 20.4% (inactive) | 15.5% (inactive) | 8.87% (active) | 26.1% (inactive) | 5.91% (active) | 22.2% (inactive) | 2.51% (active) | 12.9% (inactive) | 3.49% (active) |
| CN1CCN(Cc2cc(NC(=O)c3cccc(C#Cc4cccc5[nH]nc(N)c45)c3)cc(C(F)(F)F)c2)CC1 | 17.8% (inactive) | 46% (inactive) | 19.3% (inactive) | -17% (active) | 61.4% (inactive) | 4.75% (active) | 70.8% (inactive) | 42.6% (inactive) | -8.44% (active) | -35.2% (active) |
| CC(=O)c1cc(-c2ccccc2N)n(-c2ccc3c(c2)OCO3)c1C | 51.6% (inactive) | 50.9% (inactive) | 29.1% (inactive) | 40.2% (inactive) | 45.6% (inactive) | 21.2% (inactive) | 41.7% (inactive) | -12% (active) | 11.8% (inactive) | 16.1% (inactive) |
| COc1cc(C2Cc3ncccc3-c3[nH]c(=O)c4cccnc4c32)cc(OC)c1OC (stereo not given) | 19.4% (inactive) | 44.2% (inactive) | 39.8% (inactive) | 38.6% (inactive) | 52.6% (inactive) | 46.4% (inactive) | 31.8% (inactive) | -1.31% (active) | 22.1% (inactive) | 23.8% (inactive) |
| Cc1nn(-c2ccccc2)c(/N=C/N(C)C)c1/C=C/C(=O)c1ccc(Cl)cc1 | 99.4% (inactive) | 77.4% (inactive) | 82.5% (inactive) | 78.1% (inactive) | 104% (inactive) | 102% (inactive) | 50.4% (inactive) | 92.6% (inactive) | 66.6% (inactive) | 60.9% (inactive) |
| Cc1nc2sc(C(=O)Nc3cccc(Cl)c3)c(N)c2cc1C(O)c1ccccc1 (stereo not given) | 49.9% (inactive) | 44.6% (inactive) | 24.4% (inactive) | 45.7% (inactive) | 62.4% (inactive) | 30.5% (inactive) | 46.4% (inactive) | 8.38% (active) | 17.1% (inactive) | 14.5% (inactive) |
| COc1cc(C(=O)c2c(N)ncn2-c2ccccc2)cc(OC)c1OC | 104% (inactive) | 102% (inactive) | 88.2% (inactive) | 81.2% (inactive) | 106% (inactive) | 102% (inactive) | 92.3% (inactive) | 90.2% (inactive) | 92.5% (inactive) | 109% (inactive) |
